Measurements as given in PubChem BioAssay (NCATS).
Inconclusive results are not listed. Entries that show only a call come without a potency. Unmarked numbers belong to inactive results. Activity calls are given as the source filed them. Unless noted, calls come from the whole dose curve; as a rule, active = well fitted curve in the direction sought with a large enough effect; inconclusive = small, poorly fitted or top-dose-only effect, or another doubt; inactive = no such curve, though single readings can be large; an effect the other way counts as inactive or inconclusive. Where a SMILES comes first, the peptide text is derived from it.

Tests used:
[1] = P-glycoprotein substrates identified in KB-3-1 adenocarcinoma cell line, qHTS therapeutic library screen (AID 1346986); note: nearly all actives have a fitted effect of over 60% in size
How it was run: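 Viability by CellTiter-Glo after 72 h compound exposure at 37 degree C, 5% CO2. Cytotoxic call: curve class -1.1 to -2.4, maximum response >50%, AC50 < 10 uM, compared across KB-3-1 and P-gp-overexpressing KB-8-5-11.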

[2] = P-glycoprotein substrates identified in KB-8-5-11 adenocarcinoma cell line, qHTS therapeutic library screen (AID 1346987); note: nearly all actives have a fitted effect of over 65% in size; for activity change, negative = cytotoxicity: series mostly up to about 44 µM
How it was run: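 Human cervical adenocarcinoma KB-8-5-11 cells, selected in colchicine to over-express P-gp and assayed without it, were exposed for 72 h to titrated compounds. An ATP-based luminescent viability signal gave AC50.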

Furin (Homo sapiens) = Furin (Homo sapiens) (UniProt P09958); experiment: Furin counterscreen qHTS for Zika virus inhibitors (AID 1347149);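 note: purified recombinant full-length human furin enzyme at 5 nM; fluorescence gain from furin cutting a BOC-RVRR-AMC peptide substrate over 15 min; top concentration of the series differs between compounds; nearly all actives have a fitted effect of over 70% in size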
How it was run: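 Counterscreen measures cleavage of 2 microM BOC-RVRR-AMC, below its ~15 microM Km, by 5 nM full-length human furin at pH 7.0 after a 15-min compound preincubation. Inhibition derives from the 15-min fluorescence increase at 37C.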

[3] = S16 Schwann cell PMP22 intronic element firefly luciferase assay (AID 624032); note: series mostly up to about 58 µM; nearly all actives have a fitted effect of over 30% in size
How it was run: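 Rat S16 Schwann cells stably carrying firefly luciferase driven by a PMP22 intronic element, in 10% FBS, treated 24 h at 37 C. ONE-Glo luminescence normalized to PTC124 control and DMSO (0%); curves classed by r2, magnitude and activity.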

[4] = S16 Schwann cell PMP22 intronic element beta-lactamase assay (AID 624044; calls by dose curve; note: nearly all actives have a fitted effect of over 15% in size)
How it was run: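 Beta-lactamase reporter under a PMP22 intronic regulatory element in stable S16 rat Schwann cells; 24 h compound exposure. 460 nm blue signal normalized between DMSO (0%) and potassium clavulanate, with 535 nm FRET tracking viability; curves classed by r2 and response.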

Sequence of Furin (Homo sapiens) (P09958 whole entry, looked up): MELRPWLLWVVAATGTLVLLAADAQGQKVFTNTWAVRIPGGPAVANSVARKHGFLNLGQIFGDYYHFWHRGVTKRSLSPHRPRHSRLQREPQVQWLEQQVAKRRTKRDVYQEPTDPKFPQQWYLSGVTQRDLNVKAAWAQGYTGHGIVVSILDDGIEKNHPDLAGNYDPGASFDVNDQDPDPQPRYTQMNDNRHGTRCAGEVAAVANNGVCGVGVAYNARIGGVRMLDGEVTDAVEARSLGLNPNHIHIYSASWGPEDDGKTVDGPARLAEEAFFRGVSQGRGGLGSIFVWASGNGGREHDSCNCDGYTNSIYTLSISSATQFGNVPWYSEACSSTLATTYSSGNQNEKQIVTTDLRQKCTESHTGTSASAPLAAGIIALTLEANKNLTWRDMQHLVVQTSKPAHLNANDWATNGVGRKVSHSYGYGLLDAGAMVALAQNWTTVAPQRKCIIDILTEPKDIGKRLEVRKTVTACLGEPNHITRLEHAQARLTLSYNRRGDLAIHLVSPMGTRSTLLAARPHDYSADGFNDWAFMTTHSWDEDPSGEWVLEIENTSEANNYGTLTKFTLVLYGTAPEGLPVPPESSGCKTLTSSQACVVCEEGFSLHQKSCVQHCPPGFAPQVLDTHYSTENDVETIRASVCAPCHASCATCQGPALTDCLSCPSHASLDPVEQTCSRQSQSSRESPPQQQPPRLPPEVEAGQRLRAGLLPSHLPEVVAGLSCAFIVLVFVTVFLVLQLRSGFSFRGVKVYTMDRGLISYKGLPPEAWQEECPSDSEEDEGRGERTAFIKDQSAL

CCc1nnc(NS(=O)(=O)c2ccc(NC(=S)NC(=O)/C=C/c3ccc(F)cc3)cc2)s1
Potency [1]: inactive
Potency [2]: inactive
Potency (Furin (Homo sapiens)): inactive

CC1(C)O[C@H]2CC(=O)OC[C@@]23C1=C(O)C(=O)[C@]1(C)C3CC[C@@]2(C)[C@H](c3ccoc3)OC(=O)[C@H]3O[C@]321 (stereo partly drawn)
Potency [1]: inactive
Potency [2]: inactive

CC1(C)CCC2(C(=O)O)CCC3(C)C(=CCC4C5(C)CCC(O)C(C)(CO)C5C(O)CC43C)C2C1 (stereo not drawn)
Potency [2]: inactive

CCc1cccc2c3c([nH]c12)[C@@](CC)(CC(=O)O)OCC3
outcome [3]: inactive
outcome [4]: inactive
Potency [1]: inactive
Potency [2]: inactive

O=C(COCC(=O)N1CCN(C(c2ccccc2)c2ccccc2)CC1)Nc1ccc(Cl)cc1C(=O)O
Potency [1]: inactive
Potency [2]: inactive

C/C=C/C(=O)OC1/C=C/C(O)C(OC(C)=O)CCC(=O)OC1C (stereo not drawn)
Potency [2]: inactive

CCC(C)/C=C(C)/C=C/C1=CC2=CC(=O)C(C)(O)C(OC(C)=O)C2CO1 (stereo not drawn)
Potency [2]: inactive

CC(=O)NC1CC(=O)C23C(=O)NC(Cc4c[nH]c5ccccc45)C2C(C)=C(C)C(O)C3/C=C/CC(C)/C=C(/C)C(O)C1O (stereo not drawn)
Potency [2]: inactive

CSCC[C@H](NC(=O)[C@H](CO)NC(=O)[C@H](CCC(=O)O)NC(C)=O)C(=O)N[C@H](C=O)CC(=O)O (Ac-ESMD-aldehyde)
activity change, negative = cytotoxicity [2]: 5.02% [at 9.29 µM]

C[C@]1(OC(=O)/C=C/c2ccc(O)cc2)C[C@@H](O)[C@]2(O)C=CO[C@@H](O[C@@H]3O[C@H](CO)[C@@H](O)[C@H](O)[C@H]3O)C12 (stereo partly drawn)
Potency [2]: inactive

Cc1ccccc1NC(=O)Nc1ccc(CN2C(=O)N([C@@H](CC(C)C)C(=O)N[C@@H](CC(=O)O)c3ccccc3)C(=O)C2(C)C)cc1
Potency [1]: inactive
Potency [2]: inactive
Potency (Furin (Homo sapiens)): inactive

COc1cccc(OC)c1-c1cc(C(=O)N[C@@H](CC(C)C)C(=O)O)nn1-c1ccnc2cc(Cl)ccc12
Potency [1]: inactive
Potency [2]: inactive
Potency (Furin (Homo sapiens)): inactive

C[C@H]1[C@@H](O)[C@H](O)C2[C@]3(C)C([C@@H](O)[C@H]4OC(=O)[C@@H]1[C@@]24C)[C@](C)(O)C=C[C@H]3O[C@@H]1O[C@H](CO)[C@@H](O)[C@H](O)[C@H]1O (stereo partly drawn)
Potency [2]: inactive

CC(C)CC(c1c(O)c(C=O)c(O)c(C=O)c1O)C1CCC(C)(O)C2CC(C(C)(C)O)CCC12C (stereo not drawn)
Potency [1]: inactive
Potency [2]: inactive
Potency (Furin (Homo sapiens)): inactive

C=C1C(OC(C)=O)CCC2(C)CCC(C(C)(C)O)CC12 (stereo not drawn)
Potency [2]: inactive

COc1cc(C(CO)C(OC2OC(CO)C(O)C(O)C2O)c2ccc(O)c(OC)c2)ccc1O (stereo not drawn)
Potency [2]: inactive

COC(=O)c1ccccc1O[C@@H]1O[C@H](CO[C@@H]2OC[C@@H](O)[C@H](O)[C@H]2O)[C@@H](O)[C@H](O)[C@H]1O
Potency [2]: inactive

CC1=CC(=O)CC(C)(C)C1/C=C/C(C)OC1OC(COC2OCC(O)C(O)C2O)C(O)C(O)C1O (stereo not drawn)
Potency [2]: inactive

NC(=O)NCCCC(NC(=O)Cc1ccccc1)C(=O)O (stereo not drawn)
Potency [2]: inactive

CC(=O)O[C@@H]1[C@H](O[C@@H]2OC[C@](O)(CO)[C@H]2O)[C@@H](O[C@@H]2O[C@@H](C)[C@H](O)[C@@H](O[C@@H]3O[C@H](CO)[C@@H](O)[C@H](O)[C@H]3O)[C@H]2O)[C@H](OC(=O)[C@]23CCC(C)(C)C[C@H]2C2=CCC4[C@@]5(C)C[C@H](O)[C@H](O[C@@H]6O[C@H](C(=O)O)[C@@H](O)[C@H](O)[C@H]6O)[C@@](C)(C(=O)O)C5CC[C@@]4(C)[C@]2(C)CC3)O[C@@H]1C (stereo partly drawn)
outcome [2]: inactive [at 9.29 µM]

CC(C)NC(=O)c1ccc(C#Cc2ccncc2)cn1
Potency [2]: inactive

C/C(=C\CCC(C)CCO)C(=O)OC[C@H]1O[C@@H](O[C@@H]2OC=C(C(=O)O)[C@H]3CC[C@](C)(O)[C@@H]23)C(O)[C@@H](O)C1O (stereo partly drawn)
Potency [2]: inactive

CC(CCc1ccc(O)cc1)O[C@@H]1O[C@H](CO[C@@H]2OC(CO)[C@H](O)[C@H]2O)[C@@H](O)[C@H](O)[C@H]1O (stereo partly drawn)
Potency [2]: inactive

CC(/C=C/C=C(\C)C(=O)O[C@@H]1O[C@H](CO[C@@H]2O[C@H](CO)[C@@H](O)[C@H](O)[C@H]2O)[C@@H](O)[C@H](O)[C@H]1O)=C\C=C\C=C(C)\C=C\C=C(/C)C(=O)O[C@@H]1C[C@](O)(C(=O)O)C[C@@H](O)[C@H]1OC(=O)/C=C/c1ccc(O)c(O)c1
activity change, negative = cytotoxicity [2]: 3.01% [at 9.29 µM]

Nc1c(-c2ccccc2)nc(Cl)c2c(O)n[nH]c(=O)c12
Potency [2]: inactive

c1ccc2c(Nc3nnc(-c4ccncc4)s3)cccc2c1
Potency [2]: inactive

CC(=O)O[C@@H]1C(=O)C(C)=C(CCC(C)CC(=O)O)[C@@]2(C)CCCC(C)(C)C12 (stereo partly drawn)
Potency [2]: inactive

Oc1ccccc1-c1cc(-c2ccccc2F)[nH]n1
Potency [2]: inactive

O=C(OCC1=C[C@@H](O)[C@@H]2C=CO[C@@H](O[C@@H]3O[C@H](CO)[C@@H](O)[C@H](O)[C@H]3O)[C@H]12)c1ccc(O)cc1
Potency [2]: inactive

C/C=C/C=C/C=C/C(=O)OC1C=C2C(O)OC(=O)[C@]2(O)[C@@]2(C)CCCC(C)(C)[C@H]12 (stereo partly drawn)
Potency [2]: inactive

CC(=O)NCC1CN(c2ccc(-c3ccc(CNCc4cn[nH]n4)cc3)c(F)c2)C(=O)O1 (stereo not drawn)
Potency [2]: inactive

C=C1C(OC(C)=O)C(=O)C2C(C)(C)C(O)CCC2(C)C1CC(OC(C)=O)/C(C)=C/COC(C)=O (stereo not drawn)
Potency [2]: inactive

COc1cc(CO)cc(OC)c1O[C@@H]1O[C@H](CO)[C@@H](O)[C@H](O)[C@H]1O
Potency [2]: inactive

COc1ccc(C2(O)c3ccccc3NC(=O)C2OC)cc1 (stereo not drawn)
Potency [2]: inactive

COc1cc(C[C@@]2(O)CO[C@@H](c3ccc(O[C@@H]4O[C@H](CO)[C@@H](O)[C@H](O)[C@H]4O)c(OC)c3)[C@H]2CO)ccc1O
Potency [2]: inactive
